Here are results for 4 compounds from PubChem BioAssay (EPA / NIEHS).

Read-out in experiment [1]: urokinase plasminogen activator (uPA), PLAU (gene 5328)
Briefly: BSK_KF3CT_uPA: BioMAP Diversity Plus: KF3CT Assay for urokinase plasminogen activator (uPA) Biomarker Activity (AID 2283075). Particulars: primary human keratinocytes with fibroblasts; actives raise or lower the signal. Summed up: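 Values derive from bidirectional fitting against DMSO controls. Keratinocyte/foreskin fibroblast co-cultures received chemical; 24 h later uPA was detected by ELISA, with SRB total-protein staining in parallel wells for overt cytotoxicity.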

Read-out in experiment [2]: CD40, CD40 (gene 958)
Briefly: BSK_LPS_CD40: BioMAP Diversity Plus: LPS Assay for CD40 Biomarker Activity (AID 2283076). Particulars: primary human HUVEC with PBMC; actives raise or lower the signal. An outline of the steps: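 HUVEC plus PBMC co-culture stimulated with LPS; CD40 quantified by ELISA 24 h after compound dosing. Fitting was bidirectional relative to DMSO. SRB staining of parallel cultures flagged overt cytotoxicity.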

Read-out in experiment [3]: E-selectin (Homo sapiens) (UniProt P16581)
Briefly: BSK_LPS_Eselectin: BioMAP Diversity Plus: LPS Assay for Eselectin Biomarker Activity (AID 2283077). Conditions: primary human HUVEC with PBMC; actives raise or lower the signal. An outline of the steps:
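Human umbilical vein endothelial cells co-cultured with PBMC under LPS stimulation; cell-surface E-selectin measured by ELISA 24 h after dosing. Change in either direction versus DMSO, with SRB total-protein staining in parallel cultures for cytotoxicity.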

Read-out in experiment [4]: Interleukin-8 (IL8), CXCL8 (gene 3576)
Briefly: BSK_LPS_IL8: BioMAP Diversity Plus: LPS Assay for Interleukin-8 (IL8) Biomarker Activity (AID 2283078). Particulars: primary human HUVEC with PBMC; actives raise or lower the signal. An outline of the steps: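 Human umbilical vein endothelial cells co-cultured with PBMC, LPS-stimulated, exposed to compound for 24 h. IL-8 quantified by ELISA; fitted in both directions against DMSO, with SRB total-protein staining of parallel cultures for cytotoxicity.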

Experiment [5] can be described thus: BSK_LPS_SRB: Viability Assessment in the BioMAP Diversity Plus: LPS Assay (AID 2283079).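 Note: total protein by sulforhodamine B absorbance as a cytotoxicity measure; measured one day after compound addition; fitted in both directions against DMSO so loss or gain of signal counts.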 Conditions: primary human HUVEC with PBMC. An outline of the steps: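 Co-culture of human umbilical vein endothelial cells and PBMC, read 24 h after dosing. Total protein by 0.1% SRB staining after 10% TCA fixation, absorbance at 560 nm; bidirectional fit against DMSO.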

Read-out in experiment [6]: Interleukin-1 alpha (IL1a), IL1A (gene 3552)
Briefly: BSK_LPS_IL1a: BioMAP Diversity Plus: LPS Assay for Interleukin-1 alpha (IL1a) Biomarker Activity (AID 2283080). Conditions: primary human HUVEC with PBMC; actives raise or lower the signal. Summed up: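 Human umbilical vein endothelial cells co-cultured with PBMC and stimulated with LPS; IL-1a measured by ELISA 24 h after dosing. Bidirectional fitting against DMSO; cytotoxicity checked by SRB staining in parallel cultures.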

Read-out in experiment [7]: Monocyte Chemoattractant Protein-1 (MCP1), CCL2 (gene 6347)
Briefly: BSK_LPS_MCP1: BioMAP Diversity Plus: LPS Assay for Monocyte Chemoattractant Protein-1 (MCP1) Biomarker Activity (AID 2283081). Conditions: primary human HUVEC with PBMC; actives raise or lower the signal. Summed up: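 Human umbilical vein endothelial cells co-cultured with PBMC, LPS-stimulated; secreted MCP-1 measured by ELISA 24 h after compound addition. Bidirectional curve fitting against DMSO baseline; SRB total-protein staining in parallel cultures for cytotoxicity.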

The nature of experiment [8]: BSK_LPS_PGE2: BioMAP Diversity Plus: LPS Assay for Prostaglandin E2 (PGE2) Biomarker Activity (AID 2283082). Particulars: primary human HUVEC with PBMC; actives raise or lower the signal. Summed up:
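ELISA read-out of PGE2 from human umbilical vein endothelial cells co-cultured with peripheral blood mononuclear cells under LPS, 24 h post-dose. Gain or loss of signal scored relative to DMSO baseline.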

Read-out in experiment [9]: Macrophage colony-stimulating factor (MCSF), CSF1 (gene 1435)
Briefly: BSK_LPS_MCSF: BioMAP Diversity Plus: LPS Assay for Macrophage colony-stimulating factor (MCSF) Biomarker Activity (AID 2283083). Particulars: primary human HUVEC with PBMC; actives raise or lower the signal. An outline of the steps: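 HUVEC–PBMC co-culture, M-CSF measured by ELISA 24 h after chemical dosing. Fitted in both directions relative to DMSO as negative control; overt cytotoxicity assessed by SRB total-protein staining in parallel cultures.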

Read-out in experiment [10]: Tumor necrosis factor (Homo sapiens) (UniProt P01375)
Briefly: BSK_LPS_TNFa: BioMAP Diversity Plus: LPS Assay for Tumour Necrosis Factor alpha (TNFa) Biomarker Activity (AID 2283085). Particulars: primary human HUVEC with PBMC; actives raise or lower the signal. An outline of the steps: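 HUVEC/PBMC co-culture, LPS-stimulated; 24 h post-dose; TNFa by ELISA; gain or loss of signal fitted bidirectionally vs DMSO baseline.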

Read-out in experiment [11]: Vascular cell adhesion molecule 1 (VCAM1), VCAM1 (gene 7412)
Briefly: BSK_LPS_VCAM1: BioMAP Diversity Plus: LPS Assay for Vascular cell adhesion molecule 1 (VCAM1) Biomarker Activity (AID 2283086). Particulars: primary human HUVEC with PBMC; actives raise or lower the signal. Summed up:
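ELISA read-out of VCAM-1 at 24 h post-dosing in an LPS-driven HUVEC/PBMC primary human co-culture; gain or loss of signal fitted bidirectionally against DMSO baseline. Cytotoxicity tracked in parallel cultures by SRB total-protein staining.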

Read-out in a further experiment: CD38, CD38 (gene 952)
Briefly: BSK_SAg_CD38: BioMAP Diversity Plus: SAg Assay for CD38 Biomarker Activity (AID 2283087). Conditions: primary human HUVEC with PBMC; actives raise or lower the signal. An outline of the steps:
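Measures CD38 on a human endothelial/PBMC co-culture driven by SEB and TSST-1, 24 h after compound exposure, using ELISA with fluorescence detection; DMSO defines baseline for bidirectional curve fitting.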

Read-out in experiment [12]: CD40, CD40 (gene 958)
Briefly: BSK_SAg_CD40: BioMAP Diversity Plus: SAg Assay for CD40 Biomarker Activity (AID 2283088). Particulars: primary human HUVEC with PBMC; actives raise or lower the signal. Summed up: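 HUVEC plus PBMC co-culture, superantigen-activated, with CD40 read by ELISA 24 h after dosing. Curves fitted in both directions against DMSO. Overt cytotoxicity checked by parallel SRB total-protein staining.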

Read-out in a further experiment: CD69, CD69 (gene 969)
Briefly: BSK_SAg_CD69: BioMAP Diversity Plus: SAg Assay for CD69 Biomarker Activity (AID 2283089). Conditions: primary human HUVEC with PBMC; actives raise or lower the signal. Summed up:
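Values derive from bidirectional fitting relative to DMSO vehicle. Cells: umbilical vein endothelium plus peripheral blood mononuclear cells, treated 24 h before fluorescent ELISA for CD69.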

Read-out in experiment [13]: Monocyte Chemoattractant Protein-1 (MCP1), CCL2 (gene 6347)
Briefly: BSK_SAg_MCP1: BioMAP Diversity Plus: SAg Assay for Monocyte Chemoattractant Protein-1 (MCP1) Biomarker Activity (AID 2283090). Particulars: primary human HUVEC with PBMC; actives raise or lower the signal. An outline of the steps:
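Values derive from bidirectional fitting of ELISA-measured MCP1 against DMSO controls. Readings were taken 24 h after dosing human vascular endothelial cells co-cultured with peripheral blood mononuclear cells under superantigen stimulation.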

Read-out in experiment [14]: E-selectin (Homo sapiens) (UniProt P16581)
Briefly: BSK_SAg_Eselectin: BioMAP Diversity Plus: SAg Assay for Eselectin Biomarker Activity (AID 2283091). Conditions: primary human HUVEC with PBMC; actives raise or lower the signal. An outline of the steps:
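Human umbilical vein endothelial cells co-cultured with peripheral blood mononuclear cells, SAg system. E-selectin is measured by ELISA 24 h after dosing and fitted bidirectionally against DMSO. Cytotoxicity is checked by SRB staining of parallel cultures.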

Read-out in experiment [15]: Monokine induced gamma interferon (MIG), CXCL9 (gene 4283)
Briefly: BSK_SAg_MIG: BioMAP Diversity Plus: SAg Assay for Monokine induced gamma interferon (MIG) Biomarker Activity (AID 2283092). Particulars: primary human HUVEC with PBMC; actives raise or lower the signal. An outline of the steps:
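Values reflect bidirectional fitting of ELISA-measured MIG against DMSO vehicle, taken 24 h after dosing of a co-culture of human umbilical vein endothelial cells and peripheral blood mononuclear cells.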

Read-out in experiment [16]: Interleukin-8 (IL8), CXCL8 (gene 3576)
Briefly: BSK_SAg_IL8: BioMAP Diversity Plus: SAg Assay for Interleukin-8 (IL8) Biomarker Activity (AID 2283094). Conditions: primary human HUVEC with PBMC; actives raise or lower the signal. Summed up: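 HUVEC/PBMC co-culture, 24 h post-dose; IL-8 by ELISA. Gain or loss of signal fitted bidirectionally vs DMSO baseline.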

Read-out in experiment [17]: Tissue Factor, F3 (gene 2152)
Briefly: BSK_LPS_TissueFactor: BioMAP Diversity Plus: LPS Assay for Tissue Factor Biomarker Activity (AID 2283084). Particulars: primary human HUVEC with PBMC; actives raise or lower the signal. Summed up: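 Human umbilical vein endothelial cells co-cultured with PBMC were dosed with compound. Cell-surface CD142 was measured by ELISA 24 h later. Activity was fitted bidirectionally against DMSO, with SRB total-protein staining in parallel cultures for cytotoxicity.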

A short description of experiment [18]: BSK_SAg_PBMCCytotoxicity: PBMC Cytotoxicity Assessment in the BioMAP Diversity Plus: SAg Assay (AID 2283093).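 Note: PBMC viability measured as Alamar Blue reduction fluorescence at 546/580 nm; fitted both ways against DMSO so a hit may be loss or gain of signal.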 Particulars: primary human HUVEC with PBMC. Summed up:
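Alamar Blue reduction (6 h, 546/580 nm) reports PBMC cytotoxicity after 90 h superantigen activation (SEB, TSST-1; 20 ng/mL final each) with 1 h compound pre-treatment. Gain or loss of signal fitted versus DMSO.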

SMILES strings stand for the structures. Active and inactive are the calls of the source. Rule for the calls: active = hit-call score of the fitted dose curve at least 0.9, where 1 is the maximum; inactive = score below 0.9.

Chain of Tumor necrosis factor (Homo sapiens) (P01375 whole entry, looked up): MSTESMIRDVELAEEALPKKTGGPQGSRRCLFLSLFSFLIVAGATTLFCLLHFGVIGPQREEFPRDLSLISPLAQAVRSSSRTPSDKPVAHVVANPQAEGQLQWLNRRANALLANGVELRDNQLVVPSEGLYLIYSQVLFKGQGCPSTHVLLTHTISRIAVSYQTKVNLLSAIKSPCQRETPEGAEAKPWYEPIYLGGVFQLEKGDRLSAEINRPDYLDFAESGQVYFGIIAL
Chain of E-selectin (Homo sapiens) (P16581 whole entry, looked up): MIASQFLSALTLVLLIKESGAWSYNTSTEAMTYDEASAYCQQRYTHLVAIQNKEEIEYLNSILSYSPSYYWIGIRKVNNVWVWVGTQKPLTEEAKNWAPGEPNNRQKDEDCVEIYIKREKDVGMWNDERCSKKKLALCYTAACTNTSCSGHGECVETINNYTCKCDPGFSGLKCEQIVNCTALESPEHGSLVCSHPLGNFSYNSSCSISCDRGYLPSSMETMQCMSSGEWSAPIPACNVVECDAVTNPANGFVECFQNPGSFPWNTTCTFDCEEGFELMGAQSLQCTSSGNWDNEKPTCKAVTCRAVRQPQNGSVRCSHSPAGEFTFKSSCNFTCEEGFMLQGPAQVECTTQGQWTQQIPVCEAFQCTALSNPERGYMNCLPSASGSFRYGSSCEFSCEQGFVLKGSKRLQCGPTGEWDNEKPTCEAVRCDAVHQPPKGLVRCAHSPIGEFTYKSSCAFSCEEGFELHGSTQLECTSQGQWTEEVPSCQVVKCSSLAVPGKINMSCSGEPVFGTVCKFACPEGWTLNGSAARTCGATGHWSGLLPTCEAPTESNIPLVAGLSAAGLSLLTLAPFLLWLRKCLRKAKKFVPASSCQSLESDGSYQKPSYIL

For `O=C1O[C@H]([C@H](O)CO)C(O)=C1O`, the outcome in [1] is “inactive”; with CD40, CD40 (gene 958) [2], “inactive”; in experiment [3], “inactive”; in [4] it was “inactive”; in [5] it was “inactive”; in experiment [6], “inactive”. Also, the outcome in experiment [7] is “inactive”; in [8] it was “inactive”; in [9], “inactive”; in [10], “inactive”; in experiment [11] it was “inactive”; with CD38, CD38 (gene 952), “inactive”. Besides, the outcome was “inactive” with CD40, CD40 (gene 958) [12]; “inactive” with CD69, CD69 (gene 969); “inactive” in experiment [13]; “inactive” in [14]; “inactive” in [15]; “inactive” in experiment [16].
Take `CC1=C(C)S(=O)(=O)CCS1(=O)=O`: the outcome in experiment [1], in experiment [3], in [5], in experiment [6], in [7] and in [8] was inactive. Besides, the outcome was “inactive” in [9]; “inactive” in [17]; “inactive” in experiment [10]; “inactive” with CD38, CD38 (gene 952); “inactive” with CD40, CD40 (gene 958) [12]; “inactive” with CD69, CD69 (gene 969). In addition, the result in experiment [13], in experiment [15] and in experiment [16] was inactive. Besides, the AC50 (in general, the concentration giving half of the maximal activity seen) was 4.33 µM (active) with CD40, CD40 (gene 958) [2]; 11.5 µM (active) in [11]; 3.97 µM (active) in experiment [14].
`CN(C)CCCN(C)CCCN(C)C`: the outcome in experiment [1], in experiment [3], in experiment [5], in experiment [6], in experiment [7] and in experiment [8] was inactive. Also, the outcome in [9] is “inactive”; in [10] it was “inactive”; in experiment [11] it was “inactive”; in the experiment with CD38, CD38 (gene 952), “inactive”; with CD40, CD40 (gene 958) [12], “inactive”; with CD69, CD69 (gene 969) it was “inactive”. Besides, the result in [13], in experiment [14], in [15], in experiment [18] and in [16] was inactive.
In the case of `CCCCC(CC)COC(=O)CCCCCCCC(=O)OCC(CC)CCCC` (stereo unspecified), the outcome is “inactive” in experiment [1]; “inactive” with CD40, CD40 (gene 958) [2]; “inactive” in experiment [3]; “inactive” in experiment [5]; “inactive” in [6]; “inactive” in experiment [7]. The outcome in experiment [8] is “inactive”; in [9], “inactive”; in experiment [17], “inactive”; in experiment [10], “inactive”; in experiment [11], “inactive”; with CD38, CD38 (gene 952), “inactive”. The outcome with CD40, CD40 (gene 958) [12] was “inactive”; with CD69, CD69 (gene 969), “inactive”; in experiment [13], “inactive”; in experiment [14], “inactive”; in [15] it was “inactive”; in experiment [16], “inactive”.
